The campaign covered roughly 63,000 compounds. About 1,100 (1.7%) were called active. This is one part of a sample in which actives are shown more often than they occur. Entries with a potency or affinity are not part of this list. Values without a mark were called inactive. No stated cut-off is given here; in the data, active means cytotoxicity above about 50%; inactive means the rest.
assay: HPDE-C7 pancreatic duct cell viability loss – fluorescence, HTS (AID 430); conditions: HPDE-C7 pancreatic duct cells viability, at 10 µM, hits give high values;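 further: cells exposed to compound for 48 hours before viability readout; 0% = vehicle and 100% = reference cytotoxic drug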

Structure (SMILES)	cytotoxicity
C=C(C)CSc1nc2nc(C)cc(C)n2n1	9.4%
O=C1N=c2ccccc2=C1c1sc(=S)n(CC2CCCO2)c1O (stereo not drawn)	-0.5%
COc1ccc(CCNC(=O)CSc2nnnn2-c2ccccc2OC)cc1OC	8%
O=C(NC1CCCCCC1)c1c(O)c2ccccc2[nH]c1=O	-4.9%
CCNC(=O)CSc1nc2ccccc2c(=O)n1OC	-1%
CCOCCCNC(=O)C(c1ccc(Cl)cc1)N1CCN(C(=O)c2ccco2)CC1 (stereo not drawn)	-11.6%
O=C(Nc1ccc(CN2CCCCC2)cc1)c1ccc(Br)o1	-14.9%
O=C(Nc1ccc(Cc2ccncc2)cc1)C1CC1	-38.5%
CC(C)c1ccc(O)c(N)c1	6.8%
CCOC(=O)Cc1nnc2c(Nc3ccc(C)cc3)nc3nonc3n12	-35.8%
c1nc(N2CCN(Cc3ccc4c(c3)OCO4)CC2)c2[nH]cnc2n1	-4%
Cc1cccc(N2CCN(C(=O)c3cn(C)c(=O)c4c3c3ccccc3n4C)CC2)c1C	53.7% (active)
CCOc1ccc(OCC)c(NC(=O)CCn2cccc2)c1	7.1%
CCOc1cccc(C(=O)Nc2ccc(N(CC)CC)cc2)c1	79.8% (active)
Cc1c(C(=O)Nn2cnnc2)oc2ccccc12	-26.6%
C=CCn1c(SCC(=O)NC2CCCCC2)nnc1-c1sc(N)nc1C	-10%
N=c1n(CC(=O)O)c2ccccc2n1Cc1ccccc1Cl	-13.9%
CC(=O)Nc1cc(C(=O)N2CCOCC2)ccc1S(=O)(=O)c1ccc(C)cc1	-15.2%
COc1ccc(C(C#N)N2CCCCCC2)cc1OC (stereo not drawn)	2.4%
Cc1cc(C)c2c(=O)n(CC(=O)NCCCN3CCOCC3)sc2n1	6.4%
N#Cc1nc(-c2ccc(F)cc2)oc1N1CCCC1	-7.6%
COc1cccc(N2CCN(Cc3coc4c(Cl)cc(Cl)cc4c3=O)CC2)c1	61.8% (active)
Cn1c(=O)c2cc(S(=O)(=O)N3CCN(c4cccc(C(F)(F)F)c4)CC3)ccc2n(C)c1=O	-2.2%
COC(=O)c1ccc(Oc2c(C)oc3c(CN4CCN(C)CC4)c(O)ccc3c2=O)cc1	-9.6%
CCCC1COC(Cn2cncn2)(c2ccc(C)cc2)O1 (stereo not drawn)	-5.7%

Structure (SMILES)	cytotoxicity
COCCNC(=O)C(c1ccc(Cl)cc1)N(C(=O)CCC(=O)Nc1ccccn1)C1CCCC1 (stereo not drawn)	-1.7%
CCOC(=O)C(C#N)c1ccccn1 (stereo not drawn)	-13.9%
CCOc1ccc(C(=O)NCC2CCCO2)cc1 (stereo not drawn)	1.4%
Cc1ccc2c(c1)NCCO2	5.4%
O=C(O)C1C2C=CC(C2)C1C(=O)Nc1ccc(C(=O)N2CCCCC2)c(Cl)c1 (stereo not drawn)	-20.1%
NC(=O)c1cc2ccc(O)cc2oc1=NCc1ccccc1	-0.1%
Cc1cc(NC(c2cccnc2)c2ccc3cccnc3c2O)no1 (stereo not drawn)	9%
O=C(NCC(=O)N(Cc1ccc(F)cc1)C(C(=O)NC1CCCC1)c1ccco1)c1ccco1 (stereo not drawn)	-8.4%
Cn1c(=O)c2c(nc(SCC(=O)N3CCCc4ccccc43)n2C)n(C)c1=O	-17.3%
O=C(Nc1ccc(OC(=O)c2ccco2)cc1)c1ccco1	-10.9%
O=C(CCCOc1ccc(Cl)cc1Cl)N1CCN(c2ccccn2)CC1	3.1%
O=C(NCc1ccco1)C(c1cccs1)N(Cc1ccccc1)C(=O)Cn1nnc2ccccc21 (stereo not drawn)	3.4%
Cc1cc(NC(=O)COc2cccc3cccnc23)no1	7.3%
CCn1cc(C(=O)NCCCN(C)c2ccccc2)c(=O)c2cc(S(=O)(=O)N(C)C)ccc21	10.5%
CN(C)/C=C1\C(=O)c2ccc(N(C)C)nc2CC1c1ccccc1 (stereo not drawn)	60.7% (active)
COc1cccc(N2CCN(CC(=O)Nc3nnc(-c4ccccc4)s3)CC2)c1	21.2%
CCn1c(SCC(=O)Nc2ccc3c(c2)OCO3)nc2c1c(=O)n(C)c(=O)n2C	-19.3%
CCCCCCOC(=O)C(C#N)c1nc2ccccc2nc1N1CCN(C)CC1 (stereo not drawn)	64.2% (active)
O=C(Nc1nc2c(s1)CCCC2)c1cc2n(n1)C(C(F)(F)F)CC(C1CC1)N2 (stereo not drawn)	45.6%
CCCSc1nc(C)c(CC(=O)OCC)c(=O)[nH]1	4%
CCOc1ccc(N2C(=O)CC(SC(=NC)Nc3cccc(F)c3)C2=O)cc1 (stereo not drawn)	-18.7%
O=C(C1CCC(Cn2c(=S)[nH]c3ccccc3c2=O)CC1)N1CCOCC1 (stereo not drawn)	-5.9%
Cc1ccc(-c2csc3nnc(SCC(=O)Nc4nsc(-c5ccccc5)n4)n23)cc1	-4.6%
O=C(COc1ccc(-c2nnco2)cc1)N1CCN(S(=O)(=O)c2ccc3ccccc3c2)CC1	-10.1%
C=CCNc1nc(NCc2ccccc2)c(C#N)c2c1CN(C)CC2	14.5%

Structure (SMILES)	cytotoxicity
COC(=O)c1ccc(CSc2nnc(Nc3ccccc3OC)s2)o1	43.6%
COc1ccc2c(c1)OC(O)(C(F)(F)F)CC2=O (stereo not drawn)	-3.3%
COc1ccc(C(=O)N2CCN(c3cccc(Cl)c3)CC2)c(OC)c1	44.1%
COc1ccc(S(=O)(=O)N(C)CC(=O)O)c2ccccc12	1.2%
CC1(C)CC(=O)c2cnn(-c3nc4ccccc4[nH]3)c2C1	-0.3%
COCCNS(=O)(=O)c1cccc2cccnc12	-7.9%
CCN(CC)S(=O)(=O)c1ccc(F)cc1	-8.3%
Cc1cc2n(n1)C(c1sccc1C)Nc1c(C)cccc1-2 (stereo not drawn)	-3.2%
O=C1CN(C(=O)COC(=O)COc2ccc3c(c2)CCC3)c2ccccc2N1	2.9%
Cc1cnc(C(=O)Nc2ccc(N3CCOCC3)cc2)cn1	1.3%
Cc1cc(C)nc(NC(=O)NS(=O)(=O)N2CCCCCC2)n1	-13.1%
COc1ccc(C)cc1S(=O)(=O)N(CC(=O)N1CCOCC1)Cc1ccccc1	-1.7%
N#Cc1c(NC(=O)CSc2nnc(-c3ccncc3)n2CC2CCCO2)sc2c1CCCC2 (stereo not drawn)	4.8%
Cc1nc2sc3c(c2c(=O)o1)CCCC3	0%
CCc1cc(C(=O)Cc2ccc(F)cc2)c(O)cc1O	54.4% (active)
CCS(=O)(=O)NCCc1csc(-c2ccccc2)n1	-4.2%
CCCCN(CC)S(=O)(=O)c1ccc(C(=O)Nc2nnc(-c3ccccc3Cl)o2)cc1	59.8% (active)
CCS(=O)(=O)c1nnnn1-c1ccccc1S(C)(=O)=O	33.3%
COC(=O)Cc1cc(=O)[nH]c(/N=C(/NC(=O)c2ccccc2)Nc2ccccc2C)n1	2.1%
COC(=O)c1ccc(CSc2ncnc3c2nnn3-c2ccc(OC)cc2)o1	-1%
Cc1ccccc1Cn1ccc(NC(=O)c2cc3nc(-c4ccco4)cc(C(F)(F)F)n3n2)n1	53% (active)
N#Cc1nc(Cc2ccccc2)oc1NCc1cccnc1	-12.4%
C=CCn1c2ccccc2c2nnc(SCCCn3c(=O)[nH]c4ccccc43)nc21	89.5% (active)
Cc1c(C(=O)OC2CCCC2)[nH]c2c1C(=O)CC(c1ccco1)C2 (stereo not drawn)	79.3% (active)
COc1ccc(C(C#N)Nc2ccccc2OC)cc1 (stereo not drawn)	-4.6%

Structure (SMILES)	cytotoxicity
Cc1cc(C(=O)Nc2nc3c(s2)CCCC3)cs1	-5.9%
O=C(Oc1c(Cl)cc(Cl)c2cccnc12)N1CCCCC1	-1.1%
O=c1c(-c2ccccc2)coc2c(CN3CCCC3)c(O)ccc12	5.3%
CC(=O)c1cc2c(cc1NC(=O)c1cnc(C)cn1)OCO2	13.3%
O=C(O)C1C2C=CC3(CN(Cc4ccncc4)C(=O)C13)O2 (stereo not drawn)	-13.4%
COc1ccccc1N1CCN(CC(=O)Nc2cc(C)nn2-c2nc(C)cc(C)n2)CC1	52.4% (active)
Cc1cc(-c2ccccc2)c(C#N)c(N)n1	-14.3%
COCCn1c(N)c(C(=O)NCC2CCCO2)c2nc3ccccc3nc21 (stereo not drawn)	11.4%
CCOC(=O)c1ccc(N=c2sc(C(=O)OC)cc(=O)n2C2CC2)cc1	23.6%
CCOC(=O)N1CCN(C(=O)c2cccc(OC)c2OC)CC1	6.7%
Cc1ccc(-c2nnc(SCc3ccccc3F)o2)cc1	1.8%
CCCc1cc(-c2[nH]ncc2-c2ccc(C(=O)OCC)o2)c(O)cc1O	4.4%
Cc1cc(NC(=O)COC(=O)C(Nc2ccc(C(F)(F)F)cc2Cl)C(C)C)no1 (stereo not drawn)	54.8% (active)
CCn1c(SCC(=O)Nc2oc(-c3ccccc3)c(-c3ccccc3)c2C#N)nnc1-c1ccco1	32.7%
C=C(C)COc1ccc2c3c(c(=O)oc2c1OCC(=C)C)CCC3	11.5%
CC(=O)Nc1ccc(S(=O)(=O)N2CCSC2c2ccccc2Cl)cc1 (stereo not drawn)	3.4%
COc1cccc2sc(Nc3nc(-c4ccccn4)cs3)nc12	65.7% (active)
CCCCCSc1nc(N2CCOCC2)c2c(c1C#N)CC(C)(C)OC2	1.7%
CCCCCC/C(=N/O)c1ccccn1	51.4% (active)
CCOc1ccc(S(=O)(=O)N2Cc3ccccc3CC2C(=O)NCCCn2ccnc2)cc1 (stereo not drawn)	1.9%
O=S(=O)(c1ccccc1)N1CCN(Cc2ccccc2C(F)(F)F)CC1	-2.9%
Cc1ccc(-c2nnn(CC(=O)N(Cc3cccs3)C(C(=O)NC(C)(C)C)c3ccco3)n2)o1 (stereo not drawn)	-3.6%
NC(=O)c1cc(-c2ccccc2)nc(N2CCOCC2)n1	11.3%

From PubChem BioAssay AID430 (Sanford-Burnham Center for Chemical Genomics, 2006)
